Assay outcomes from PubChem.
Sampled rows, rich in hits. Any-hit rate of the full collection: about 3%.
SENP6 inh – inhibitors of human SENP6 protease | Q9GZR1 | Recombinant SENP6 catalytic domain, aminoluciferin luminescence | inhibition, % at 10 µM | 1.8% of 330,000 active | AID 2599;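 active = inhibition above about 50% at the single tested dose, limit read from the data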
TRAIL sens C8 – sensitizes caspase-8 expressing cells to TRAIL | NB7+C8 cells + TRAIL, ATPlite viability luminescence | inhibition (viability loss, TRAIL sensitization), % at 10 µM | 1% of 360,000 active | AID 624354;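 active = compounds causing at least 50% loss of cell viability in the single-dose screen, relative to plate controls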
SENP8 block-1 – inhibitors of human SENP8 protease; Q96LD8; recombinant SENP8, Nedd8 substrate fluorescence; inhibition, % at 20 µM; 0.64% of 360,000 active; in the data active = inhibition mostly above about 40%, no sharp cut-off; inactive = mostly below about 27%
Target sequence (Q96LD8 whole entry, looked up): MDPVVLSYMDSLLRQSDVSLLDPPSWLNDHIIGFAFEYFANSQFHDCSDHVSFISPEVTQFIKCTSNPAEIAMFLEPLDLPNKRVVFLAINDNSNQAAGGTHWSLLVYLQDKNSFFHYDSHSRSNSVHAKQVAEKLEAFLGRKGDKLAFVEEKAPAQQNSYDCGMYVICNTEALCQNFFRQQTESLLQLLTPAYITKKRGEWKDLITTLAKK
SENP7 inh – inhibitors of human SENP7 protease | AID 434973 | 1.5% of 330,000 active | inhibition, % at 5 µM | recombinant SENP7, Z-RLRGG-aminoluciferin luminescence, 40 min;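 active = inhibition above about 50% at the single test dose, limit read from the data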
Target sequence (Q9BQF6 706-1050 limits assumed): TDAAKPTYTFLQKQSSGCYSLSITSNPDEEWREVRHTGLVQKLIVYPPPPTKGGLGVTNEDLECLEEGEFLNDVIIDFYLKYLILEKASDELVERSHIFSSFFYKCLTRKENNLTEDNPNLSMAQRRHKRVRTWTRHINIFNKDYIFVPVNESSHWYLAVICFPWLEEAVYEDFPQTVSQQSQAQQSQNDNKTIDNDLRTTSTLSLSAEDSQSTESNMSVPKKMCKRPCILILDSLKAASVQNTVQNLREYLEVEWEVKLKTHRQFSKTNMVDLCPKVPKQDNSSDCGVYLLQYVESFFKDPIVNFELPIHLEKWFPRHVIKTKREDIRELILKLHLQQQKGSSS
PPC-1+TRAIL kill – compounds killing PPC-1 cancer cells with TRAIL present (potentiator screen, no TRAIL-free arm). PPC-1 cells + TRAIL, ATPLite viability luminescence. 0.41% of 220,000 active. cell killing (% activity), % at 4 µM or 5 µM;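 active = cell killing above 50% in the first pass at 4 µM, then a duplicate retest at 5 µM averaging 50% or more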
SENP8 block-2 – SENP8 protease inhibition. 1.2% of 330,000 active. Q96LD8. inhibition, % at 10 µM. purified SENP8, Z-RLRGG-aminoluciferin cleavage, luminescence; in the data active = inhibition above about 50%
PPC-1 tox – kills PPC-1 cells; cytotoxicity, % at 5 µM; 50% of 1,200 active; PPC-1 viability, ATPlite luminescence, overnight; shares compounds with PPC-1+TRAIL kill; AID 1447;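 active = reconfirmed compounds whose average cytotoxicity reaches 50% or more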
SENP8 conf – confirmation of human SENP8 protease inhibitors; 40% of 6,200 active; AID 488912; Recombinant SENP8, Z-RLRGG-aminoluciferin luminescence, 60 min; inhibition, % at 12.5 µM; shares compounds with SENP7 inh;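 active = mean inhibition across replicates above about 50%, limit read from the data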
SENP6 confirm – confirmation of human SENP6 protease inhibitors. recombinant SENP6, Z-RLRGG-aminoluciferin luminescence. AID 488915. inhibition, % at 12.5 µM. 58% of 6,200 active. shares compounds with SENP7 inh
SENP7 conf – confirmation of human SENP7 protease inhibitors. inhibition, % at 12.5 µM. AID 488917. recombinant SENP7, Z-RLRGG-aminoluciferin luminescence, 40 min. shares compounds with SENP7 inh. 69% of 6,200 active
Casp3 SENP sel – inhibits human caspase-3 in SENP selectivity test | shares compounds with SENP7 inh | purified caspase-3, Z-DEVD-aminoluciferin luminescence, 60 min | inhibition, % at 12.5 µM | 60% of 6,200 active | AID 488918;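 active = mean inhibition above about 50%, limit read from the data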
Luc interf – counter-screen for SENP inhibitors: luminescence interference | shares compounds with SENP7 inh | Pre-incubated SENP8/Z-RLRGG-aminoluciferin, luciferase luminescence interference | inhibition, % at 12.5 µM | 39% of 6,200 active | AID 488919;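 active = mean inhibition above about 50% when retested at one dose, limit read from the data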
Large screens that a line does not name were inactive (follow-up assays come after a bar, where shown).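 Rule for the calls, unless noted: active = mean inhibition above about 50% in the one-dose retest (limit read from the data); inactive = the rest.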

C=C(c1cn(C(C)=O)c2ccccc12)c1cn(C(C)=O)c2ccccc12	none (no result: SENP6 inh, SENP7 inh, PPC-1+TRAIL kill, SENP8 block-2)
CCOC(=O)c1sc(NC(=O)CNC(=O)Cn2cnc3sc(C)c(C)c3c2=O)nc1C	none
Cc1cccc(-n2ncc3c(N(C)C4CCCCC4)ncnc32)c1	SENP6 inh 66.7, TRAIL sens C8 87.8, SENP7 inh 60.2, PPC-1+TRAIL kill 79.8, SENP8 block-2 67.9 | PPC-1 tox 81.6 | SENP8 conf inactive | SENP6 confirm inactive | SENP7 conf inactive | Casp3 SENP sel inactive | Luc interf inactive
Cc1ccc2nc(-c3ccc4c(c3)OCCO4)cn2c1	SENP6 inh 89.2, TRAIL sens C8 92.2, SENP7 inh 94.3, PPC-1+TRAIL kill 92.7, SENP8 block-2 87.0 | PPC-1 tox 92.2 | SENP8 conf 93.3 | SENP6 confirm 93.3 | SENP7 conf 101.0 | Casp3 SENP sel 94.3 | Luc interf 92.9
COc1ccc(-c2nsc3c(N4CCCCC4C)ncnc23)cc1 (configuration not stated)	SENP6 inh 87.8, TRAIL sens C8 77.5, SENP7 inh 77.9, PPC-1+TRAIL kill 77.1, SENP8 block-2 81.0 | PPC-1 tox 78.6 | SENP8 conf 68.1 | SENP6 confirm 71.3 | SENP7 conf 76.2 | Casp3 SENP sel 76.3 | Luc interf inactive
Cc1ccc(/C=C/c2nc3ccccc3c(=O)[nH]2)cc1	SENP6 inh 90, TRAIL sens C8 93, SENP7 inh 98, PPC-1+TRAIL kill 93, SENP8 block-2 86 | PPC-1 tox 92 | SENP8 conf inactive | SENP6 confirm 55 | SENP7 conf inactive | Casp3 SENP sel inactive | Luc interf inactive
O=C(CN1C(=O)c2ccc([N+](=O)[O-])cc2C1=O)NCC1CCCO1 (configuration not stated)	none (no result: PPC-1+TRAIL kill)
Cc1ccc(C(=O)c2ccccc2C(=O)OCC(=O)NCC2CCCO2)cc1 (configuration not stated)	none
Brc1ccccc1-c1nc(-c2ccccc2)no1	SENP6 inh 97, SENP7 inh 98, SENP8 block-2 95 (no result: TRAIL sens C8, SENP8 block-1) | SENP8 conf inactive | SENP6 confirm 99 | SENP7 conf 103 | Casp3 SENP sel 94 | Luc interf 91
COc1ccc(-c2cn3cc(C)ccc3n2)cc1OC	SENP6 inh 57.1, TRAIL sens C8 71.8, PPC-1+TRAIL kill 74.5 | PPC-1 tox 72.6 | SENP8 conf 67.5 | SENP6 confirm 64.8 | SENP7 conf 90.5 | Casp3 SENP sel 88.9 | Luc interf 77.5
N/C(=N\OC(=O)c1ccc(Cl)cc1)c1ccccn1	SENP6 inh 94, TRAIL sens C8 69, SENP7 inh 99, SENP8 block-2 97 | PPC-1 tox inactive | SENP8 conf 88 | SENP6 confirm 99 | SENP7 conf 103 | Casp3 SENP sel 98 | Luc interf 79
NCCCNC(=O)c1ccc(/C=N/O)nc1	none
COc1cccc(NC(=O)Nc2nccc(C)n2)c1	SENP6 inh 58, TRAIL sens C8 67, SENP7 inh 55, PPC-1+TRAIL kill 56 | PPC-1 tox 62 | SENP8 conf inactive | SENP6 confirm inactive | SENP7 conf 71 | Casp3 SENP sel 76 | Luc interf inactive
COC(=O)c1cc(C(=O)c2ccc(C(C)(C)C)cc2)c[nH]1	none
CCn1c(COC(=O)CNC(=O)c2cc(OC)c(OC)c(OC)c2)nc2cc(S(=O)(=O)N(C)C)ccc21	none (no result: PPC-1+TRAIL kill)
CCOC(=O)c1cnc2c(-c3ccccc3)cnn2c1N	TRAIL sens C8 66.0, SENP7 inh 72.1, PPC-1+TRAIL kill 52.5 | PPC-1 tox 55.1 | SENP8 conf inactive | SENP6 confirm inactive | SENP7 conf inactive | Casp3 SENP sel inactive | Luc interf inactive
CCCC(C(=O)NCc1ccco1)N(Cc1ccco1)C(=O)CNS(=O)(=O)c1ccccc1 (configuration not stated)	none (no result: PPC-1+TRAIL kill)
Cc1ccc(-c2cc3c(N=O)c4ccccc4c-3n[nH]2)cc1	SENP6 inh 100, TRAIL sens C8 93, SENP7 inh 101, PPC-1+TRAIL kill 95 | PPC-1 tox 94 | SENP8 conf inactive | SENP6 confirm inactive | SENP7 conf inactive | Casp3 SENP sel 55 | Luc interf inactive
Cc1cccc(/C=N/Nc2ccc3ccccc3n2)c1	SENP6 inh 92, TRAIL sens C8 85, PPC-1+TRAIL kill 71, SENP8 block-2 96 | PPC-1 tox 72 | SENP8 conf inactive | SENP6 confirm 101 | SENP7 conf 104 | Casp3 SENP sel 98 | Luc interf 75
COc1cccc2c1C(=O)c1c(O)c3c(c(O)c1C2=O)CC(O)(C(=O)CO)CC3OC1CC(N(C)C)C(O)C(C)O1 (configuration not stated)	none (no result: SENP6 inh, SENP7 inh, PPC-1+TRAIL kill, SENP8 block-2)
Nc1nn(-c2ccccc2)c(N)c1N=Nc1cccc(F)c1	none
COc1ccc(N/C=C2\CCc3ccccc3C2=O)cc1	SENP6 inh 97.3, TRAIL sens C8 86.2, PPC-1+TRAIL kill 72.0, SENP8 block-2 95.6 | PPC-1 tox 72.4 | SENP8 conf inactive | SENP6 confirm 100.6 | SENP7 conf 103.9 | Casp3 SENP sel 98.6 | Luc interf 70.4
CSc1ccc(/C=C/C(=O)Nc2ccccc2)cc1	SENP6 inh 85, TRAIL sens C8 58, SENP7 inh 101, PPC-1+TRAIL kill 64, SENP8 block-2 95 | PPC-1 tox 66 | SENP8 conf 69 | SENP6 confirm 98 | SENP7 conf 102 | Casp3 SENP sel 97 | Luc interf inactive
O=C(CSc1nnc(NC(=O)c2ccccc2Cl)s1)NC1CC1	none (no result: PPC-1+TRAIL kill)
COc1cccc(CN2CCN(CC#Cc3ccccc3)CC2CCO)c1 (configuration not stated)	none (no result: PPC-1+TRAIL kill)
O=c1c(-c2ccc3c(c2)OCCO3)coc2cc(O)cc(O)c12	SENP6 inh 67, SENP7 inh 58, SENP8 block-2 50 | PPC-1 tox inactive | SENP8 conf 76 | SENP6 confirm 73 | SENP7 conf 89 | Casp3 SENP sel 58 | Luc interf 70
CC1CCc2nc3sc4c(c3c(N)c2C1)CCCC4 (configuration not stated)	none
Cc1cc(-c2ccn[nH]2)c(C)s1	none
COC(=O)c1nc2n(n1)C(c1ccccc1OC)C1=C(CCCC1=O)N2 (configuration not stated)	none
